For some assays here: Measured potencies and affinities stand elsewhere.
Experiments:
Parameters in all cases: scale not given: direction of the effect not stated beside the values
[1] = molecular target: Protein translocase subunit SecA (Escherichia coli (strain K12)) (UniProt P10408); assay: Assay to Identify E. coli SecA ATPase Inhibitors; format: functional; conditions: 30 µM
[2] = molecular target: T1, Ubiquitin-activating enzyme e1, putative (Leishmania donovani (strain BPK282A1)) (UniProt E9BSI1); assay: Leishmania donovani Ubiquitin Activating Enzyme (LdE1); format: functional; conditions: 30 µM
T1 sequence (whole entry): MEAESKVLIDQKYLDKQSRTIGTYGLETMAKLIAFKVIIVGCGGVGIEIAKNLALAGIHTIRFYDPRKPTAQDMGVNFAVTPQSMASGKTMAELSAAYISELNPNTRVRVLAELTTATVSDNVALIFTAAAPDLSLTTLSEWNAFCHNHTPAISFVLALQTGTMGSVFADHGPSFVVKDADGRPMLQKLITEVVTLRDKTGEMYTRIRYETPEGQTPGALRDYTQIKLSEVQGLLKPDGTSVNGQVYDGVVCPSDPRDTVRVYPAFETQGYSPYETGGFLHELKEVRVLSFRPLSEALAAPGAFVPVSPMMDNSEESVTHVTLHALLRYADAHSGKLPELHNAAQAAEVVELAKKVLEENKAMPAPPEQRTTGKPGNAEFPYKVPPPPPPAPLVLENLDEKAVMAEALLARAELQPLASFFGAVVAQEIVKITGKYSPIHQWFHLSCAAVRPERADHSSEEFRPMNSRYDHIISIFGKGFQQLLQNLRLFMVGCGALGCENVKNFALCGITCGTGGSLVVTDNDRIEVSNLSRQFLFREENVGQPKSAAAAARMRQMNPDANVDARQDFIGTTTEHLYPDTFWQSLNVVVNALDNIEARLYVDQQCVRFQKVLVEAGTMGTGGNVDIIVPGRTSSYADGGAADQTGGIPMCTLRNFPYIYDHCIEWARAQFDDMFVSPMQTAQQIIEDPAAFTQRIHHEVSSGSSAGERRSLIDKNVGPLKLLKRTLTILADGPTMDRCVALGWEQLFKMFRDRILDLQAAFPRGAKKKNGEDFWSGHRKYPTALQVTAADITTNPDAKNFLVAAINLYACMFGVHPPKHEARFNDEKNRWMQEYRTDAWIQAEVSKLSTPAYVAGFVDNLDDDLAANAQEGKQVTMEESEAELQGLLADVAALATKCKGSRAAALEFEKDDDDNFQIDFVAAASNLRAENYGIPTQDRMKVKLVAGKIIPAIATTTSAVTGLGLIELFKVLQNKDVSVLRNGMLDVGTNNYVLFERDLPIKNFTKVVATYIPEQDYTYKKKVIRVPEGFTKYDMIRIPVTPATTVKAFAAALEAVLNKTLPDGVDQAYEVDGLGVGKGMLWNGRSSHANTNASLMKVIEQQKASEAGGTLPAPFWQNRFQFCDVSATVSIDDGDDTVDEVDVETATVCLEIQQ

[3] = molecular target: AMP-activated protein kinase, AMPK (Homo sapiens) (UniProt P54646+O43741+P54619+Q9UGJ0+Q9Y478+Q13131+Q9UGI9); assay: AMP-dependent Kinase enzyme assay. An in vitro enzyme assay that detects ADP turnover that is directly proportional to AMPK activity. This uses naive AMPK that is activated during the assay with MK-8722; format: functional; conditions: 30 µM
[4] = molecular target: Sialic acid-binding Ig-like lectin 9 (Homo sapiens) (UniProt Q9Y336); assay: Hs-Siglec9 ALPHAscreen SOP 20170721; conditions: 10 µM
Chain of Sialic acid-binding Ig-like lectin 9 (Homo sapiens) (Q9Y336 whole entry): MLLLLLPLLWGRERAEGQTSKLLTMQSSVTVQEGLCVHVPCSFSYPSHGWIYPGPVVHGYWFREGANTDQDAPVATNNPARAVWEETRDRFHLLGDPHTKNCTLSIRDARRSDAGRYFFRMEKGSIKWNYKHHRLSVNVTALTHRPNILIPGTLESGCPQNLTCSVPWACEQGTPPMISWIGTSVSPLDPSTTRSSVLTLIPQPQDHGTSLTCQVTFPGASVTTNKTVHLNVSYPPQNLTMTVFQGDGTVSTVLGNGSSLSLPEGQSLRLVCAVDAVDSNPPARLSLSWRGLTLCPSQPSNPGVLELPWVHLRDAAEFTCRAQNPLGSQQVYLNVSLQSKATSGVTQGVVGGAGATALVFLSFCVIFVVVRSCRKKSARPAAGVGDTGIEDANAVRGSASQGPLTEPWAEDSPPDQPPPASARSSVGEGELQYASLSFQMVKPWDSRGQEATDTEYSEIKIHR

Trypanosoma cruzi = assay: Trypanosoma cruzi phosphomannomutase and mannose-1-phosphate guanylyltransferase assay; format: functional; conditions: 10 µM
[5] = molecular target: T2, Arginase-2, mitochondrial (Homo sapiens) (UniProt P78540); assay: in vitro enzyme assay to detect the production of urea directly proportional to the activity of Arginase II; format: functional; conditions: 33.3 µM; further: in the data most compounds retested in dose-response had high values
T2 sequence (whole entry): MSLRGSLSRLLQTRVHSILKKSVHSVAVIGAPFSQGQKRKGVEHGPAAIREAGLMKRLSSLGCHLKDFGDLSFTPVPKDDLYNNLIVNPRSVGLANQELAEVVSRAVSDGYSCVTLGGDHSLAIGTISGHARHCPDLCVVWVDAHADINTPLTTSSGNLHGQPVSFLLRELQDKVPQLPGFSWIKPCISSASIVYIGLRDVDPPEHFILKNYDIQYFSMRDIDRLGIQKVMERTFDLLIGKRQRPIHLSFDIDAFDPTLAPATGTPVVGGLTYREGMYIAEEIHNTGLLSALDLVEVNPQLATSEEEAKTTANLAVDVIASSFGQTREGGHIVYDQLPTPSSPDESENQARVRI

[6] = molecular target: T3, Proteasome subunit beta (Trypanosoma cruzi) (UniProt O96673); assay: Trypanosoma cruzi proteasome chymotrypsin-like activity (TcProtChymo) assay.; further: in the data most compounds retested in dose-response had high values; format: functional; conditions: 9.37 µM
T3 sequence (whole entry): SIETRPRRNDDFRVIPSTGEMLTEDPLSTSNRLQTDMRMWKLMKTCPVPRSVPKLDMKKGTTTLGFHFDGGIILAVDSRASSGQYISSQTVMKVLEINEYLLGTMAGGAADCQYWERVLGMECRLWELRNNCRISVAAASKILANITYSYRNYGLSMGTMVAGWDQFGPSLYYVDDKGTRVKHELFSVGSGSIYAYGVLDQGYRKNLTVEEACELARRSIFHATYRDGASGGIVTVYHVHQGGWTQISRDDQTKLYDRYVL

Homo sapiens = organism: Homo sapiens; assay: To identify inhibition of the IFN signalling (Jak-Stat) pathway via expression of an eGFP reporter gene under the control of an IFN-stimulated response element (ISRE) containing MxA promoter.; format: functional; conditions: 30 µM
[7] = molecular target: T4, Tyrosyl-tRNA synthetase, putative (Trypanosoma cruzi (strain CL Brener)) (UniProt Q4DSP6); assay: Trypanosoma cruzi tyrosyl tRNA synthetase (TcYRS) _High Tyrosine SOP; format: functional; conditions: 30 µM; further: in the data most compounds retested in dose-response had high values
T4 sequence (whole entry): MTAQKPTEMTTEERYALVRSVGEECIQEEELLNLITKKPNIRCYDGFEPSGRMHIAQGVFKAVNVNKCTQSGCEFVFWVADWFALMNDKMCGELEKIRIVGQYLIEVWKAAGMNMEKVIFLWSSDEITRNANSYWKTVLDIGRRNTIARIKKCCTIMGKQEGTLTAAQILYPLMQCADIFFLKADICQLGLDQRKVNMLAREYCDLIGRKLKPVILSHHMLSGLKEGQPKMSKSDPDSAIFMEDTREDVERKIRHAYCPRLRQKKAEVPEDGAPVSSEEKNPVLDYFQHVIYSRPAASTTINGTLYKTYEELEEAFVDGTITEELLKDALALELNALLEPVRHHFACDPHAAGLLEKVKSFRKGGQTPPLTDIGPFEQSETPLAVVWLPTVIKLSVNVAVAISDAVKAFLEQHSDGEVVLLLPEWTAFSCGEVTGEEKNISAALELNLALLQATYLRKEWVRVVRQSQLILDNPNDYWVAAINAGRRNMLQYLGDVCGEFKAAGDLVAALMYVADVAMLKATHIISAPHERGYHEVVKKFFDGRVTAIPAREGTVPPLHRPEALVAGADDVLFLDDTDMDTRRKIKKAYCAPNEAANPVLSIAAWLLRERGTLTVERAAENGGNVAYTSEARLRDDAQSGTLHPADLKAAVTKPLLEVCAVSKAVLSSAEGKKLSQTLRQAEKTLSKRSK

[8] = molecular target: T4, Tyrosyl-tRNA synthetase, putative (Trypanosoma cruzi (strain CL Brener)); assay: Trypanosoma cruzi tyrosyl tRNA synthetase (TcYRS) SOP; format: functional; conditions: 30 µM
[9] = molecular target: Chromo domain-containing protein 1 (Saccharomyces cerevisiae (strain ATCC 204508 / S288c) (Baker's yeast)) (UniProt P32657); assay: ScCHD-1 Enzyme Inhibition Assay; format: functional; conditions: 30 µM; further: in the data most compounds retested in dose-response had high values
Chain of Chromo domain-containing protein 1 (Saccharomyces cerevisiae (strain ATCC 204508 / S288c) (Baker's yeast)) (P32657 whole entry, the tested form may be a part): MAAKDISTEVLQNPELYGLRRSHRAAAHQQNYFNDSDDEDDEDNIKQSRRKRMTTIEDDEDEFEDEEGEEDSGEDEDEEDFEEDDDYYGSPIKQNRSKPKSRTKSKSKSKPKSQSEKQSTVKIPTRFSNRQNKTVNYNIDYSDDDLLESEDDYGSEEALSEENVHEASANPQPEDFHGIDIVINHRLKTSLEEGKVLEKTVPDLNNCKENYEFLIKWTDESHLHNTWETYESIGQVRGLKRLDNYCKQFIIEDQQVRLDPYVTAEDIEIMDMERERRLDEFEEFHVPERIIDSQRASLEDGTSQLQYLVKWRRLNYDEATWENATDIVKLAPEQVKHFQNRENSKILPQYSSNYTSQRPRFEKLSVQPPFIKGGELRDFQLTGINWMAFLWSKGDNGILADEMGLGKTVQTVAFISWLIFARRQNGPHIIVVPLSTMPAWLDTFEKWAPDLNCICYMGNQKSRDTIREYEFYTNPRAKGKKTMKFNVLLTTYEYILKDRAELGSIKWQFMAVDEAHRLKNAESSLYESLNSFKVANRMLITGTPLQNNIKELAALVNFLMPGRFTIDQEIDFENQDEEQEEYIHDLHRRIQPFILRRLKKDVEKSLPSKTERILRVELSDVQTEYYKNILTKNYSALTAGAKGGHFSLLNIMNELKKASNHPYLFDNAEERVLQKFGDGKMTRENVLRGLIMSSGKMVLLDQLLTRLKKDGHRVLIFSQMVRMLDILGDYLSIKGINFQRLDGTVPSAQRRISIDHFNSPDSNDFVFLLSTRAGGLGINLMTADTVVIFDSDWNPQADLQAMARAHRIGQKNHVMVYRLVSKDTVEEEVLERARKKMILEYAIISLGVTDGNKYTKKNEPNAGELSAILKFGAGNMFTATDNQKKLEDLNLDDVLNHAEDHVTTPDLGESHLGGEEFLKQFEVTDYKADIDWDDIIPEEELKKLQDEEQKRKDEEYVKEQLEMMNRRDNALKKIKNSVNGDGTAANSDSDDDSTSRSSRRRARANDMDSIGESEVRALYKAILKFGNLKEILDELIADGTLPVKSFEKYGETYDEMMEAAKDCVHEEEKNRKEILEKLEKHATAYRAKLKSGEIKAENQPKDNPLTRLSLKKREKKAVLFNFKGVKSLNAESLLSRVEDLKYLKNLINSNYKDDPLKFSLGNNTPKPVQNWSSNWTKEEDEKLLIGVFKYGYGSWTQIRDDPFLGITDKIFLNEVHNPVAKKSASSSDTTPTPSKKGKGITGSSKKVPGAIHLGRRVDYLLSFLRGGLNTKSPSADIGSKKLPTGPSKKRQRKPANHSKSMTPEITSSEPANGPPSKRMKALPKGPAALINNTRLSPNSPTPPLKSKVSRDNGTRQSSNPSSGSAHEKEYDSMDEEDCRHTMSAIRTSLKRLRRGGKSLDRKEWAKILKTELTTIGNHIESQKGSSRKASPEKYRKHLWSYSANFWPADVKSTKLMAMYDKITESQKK

Chain of Protein translocase subunit SecA (Escherichia coli (strain K12)) (P10408 whole entry): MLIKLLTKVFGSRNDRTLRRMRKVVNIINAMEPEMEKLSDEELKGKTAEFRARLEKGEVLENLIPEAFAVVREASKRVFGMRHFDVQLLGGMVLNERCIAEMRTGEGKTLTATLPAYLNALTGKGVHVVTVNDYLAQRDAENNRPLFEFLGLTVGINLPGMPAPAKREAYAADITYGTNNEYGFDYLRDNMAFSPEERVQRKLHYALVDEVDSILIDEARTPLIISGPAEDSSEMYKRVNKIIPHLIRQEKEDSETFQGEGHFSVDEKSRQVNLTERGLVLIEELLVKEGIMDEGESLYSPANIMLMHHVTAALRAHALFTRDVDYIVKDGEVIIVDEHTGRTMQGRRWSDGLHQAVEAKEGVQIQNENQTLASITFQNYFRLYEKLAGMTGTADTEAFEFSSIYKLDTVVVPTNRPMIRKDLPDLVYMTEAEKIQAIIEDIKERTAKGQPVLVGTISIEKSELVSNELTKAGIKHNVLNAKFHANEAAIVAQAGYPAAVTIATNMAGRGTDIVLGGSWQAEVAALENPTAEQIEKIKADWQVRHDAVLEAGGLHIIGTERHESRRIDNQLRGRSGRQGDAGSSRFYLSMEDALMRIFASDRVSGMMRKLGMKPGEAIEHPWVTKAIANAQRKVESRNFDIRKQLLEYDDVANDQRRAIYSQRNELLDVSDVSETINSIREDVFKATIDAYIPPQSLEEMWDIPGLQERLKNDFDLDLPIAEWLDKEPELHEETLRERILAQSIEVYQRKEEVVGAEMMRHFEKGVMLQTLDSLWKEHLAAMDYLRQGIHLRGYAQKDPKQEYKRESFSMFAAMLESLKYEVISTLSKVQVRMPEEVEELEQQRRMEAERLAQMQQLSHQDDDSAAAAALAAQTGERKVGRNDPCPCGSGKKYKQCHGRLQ

Compound | Percent Effect [1] | Percent Effect [2] | Percent Effect [3] | Percent Effect [4] | Percent Effect (Trypanosoma cruzi) | Percent Effect [5] | Percent Effect [6] | Percent Effect (Homo sapiens) | Percent Effect [7] | Percent Effect [8] | Percent Effect [9]
CCOCCn1nc(C)cc1C(=O)N1CCN(C(C)C)C(CC)C1 (configuration not stated) | -4.36% | 2.7% | -2.68% | 4.47% | 6.56% | -1.43% | 10.9% | 10.2% | 3.7% | 12.2% | -1.83%
Cn1ccnc1CNC1CCCN(Cc2noc(C3CC3)n2)C1 (configuration not stated) | -1.62% | 0% | -11.6% | 4.95% | 2.9% | 3.81% | 13.8% | 1.96% | 10.1% | 17.1% | -3.57%
CCC1CN(CC(=O)Nc2sccc2C#N)CCO1 (configuration not stated) | -4.43% | -13.2% | -2.5% | 2.86% | 0.376% | 0% | 8.19% | -2.35% | 4.41% | 9.76% | -9.42%
CC(C(=O)N1CCN(c2ccccc2Cl)CC1)n1cncn1 (configuration not stated) | -2.18% | 11.4% | 2.71% | 2.76% | 1.33% | -1.07% | 15.3% | 5.34% | 0% | 10.1% | -25.6%
CC(=O)N(C)CC(=O)Nc1cccc(N2CCN(CC3CC3)CC2)c1 | -6.27% | 5.41% | -9.55% | 0.217% | -1.86% | -13.2% | 1.46% | 4.97% | 3.23% | 11.1% | 0.0532%
c1cnc(N2CCC3(CCN(Cc4ccncc4)CC3)CC2)nc1 | -0.982% | 0% | 7.11% | 7.41% | -2.25% | -4.14% | 13.1% | -0.931% | 1.08% | 5.13% | 13%
Cc1nc(C2CCCN(C(=O)c3ccc(N4CCCC4)nc3)C2)no1 (configuration not stated) | -3.94% | 3.8% | 7.78% | 4.58% | 3.18% | -8.39% | 1.37% | 13.9% | 4.17% | 12.7% | -26.5%
Cc1oc(C(=O)O)cc1S(=O)(=O)Nc1c(F)cccc1-n1cccn1 | -5.09% | 0% | -0.737% | 4.46% | 7.5% | 0% | 11% | 7.88% | 2.73% | 6.17% | -3.81%
COc1cc2nc3n(c(=O)c2cc1OC)CCN(C(C)=O)CC3 | -1.86% | 4.05% | 9.32% | 3.01% | 0.593% | -1.16% | 5.62% | 11.5% | 1.07% | 11.7% | -1.39%
COCC1CN(Cc2cc(C)on2)Cc2cn(C)nc21 (configuration not stated) | -1.68% | 8% | 1.48% | 12.2% | -0.965% | -24.2% | 9.06% | -11% | 6.25% | 10% | -4.54%
COc1cc(CNC(=O)Nc2cc(C(F)(F)F)c[nH]c2=O)ccn1 | -3.54% | 13.2% | 2.48% | 10.4% | 1.13% | -3.06% | 12.7% | 7.49% | 0.49% | 12.2% | -11.3%
Cc1csc(C2CCCCN2C(=O)CN(C)Cc2ccccc2)n1 (configuration not stated) | -1.2% | -1.27% | 11% | 7.48% | -1.33% | 3.23% | 0.515% | -0.936% | 1.04% | 2.53% | 7.65%
Cc1nc(CN(C)C2CCN(CC3CCCCC3)C2)no1 (configuration not stated) | -3.09% | 18.9% | -8.63% | 1.46% | 4.55% | -7.95% | 8.8% | 10.1% | 5.94% | 23.2% | -8.81%
Cc1nn(C)c(Cl)c1C1CCCN1C(=O)c1ccc2c(c1)OCO2 (configuration not stated) | -1.18% | -2.7% | -7.03% | -0.722% | -5.38% | -2% | -0.901% | 13.8% | 0.493% | -6.17% | 0.203%
CC(C)NC(=O)N1CCC2(COCc3cnc(-c4cccnc4)nc32)C1 (configuration not stated) | -3.55% | 2.7% | 6.5% | 0.534% | -6.94% | 4.78% | 12% | 6.17% | 1.08% | 5.13% | 2.74%
O=C(Nc1nc2c(s1)CN(S(=O)(=O)C1CC1)CC2)c1c(F)cccc1F | -3.34% | 0% | 17.1% | -7.6% | -4.11% | 2.27% | 9.41% | 30.1% | 3.23% | 7.5% | -4.6%
CN(C)C(=O)c1ccc(CNC(=O)NCCN(C)C2CCCC2)cc1 | -0.464% | 16.2% | -9.52% | -5.04% | -3.87% | -2.81% | 5.41% | 22.8% | 7.39% | 18.5% | -6.9%
Cc1cccc(CN2C(=O)CC[C@@H]3[C@H]2CCN3Cc2ccc(C)s2)n1 | -2.54% | 2.67% | 9.98% | 2.33% | -1.57% | 0.233% | 9.43% | 6.8% | -1.06% | -3.85% | 2.14%
Cc1ccc(C(=O)N2CCN(Cc3nc(C(C)C)no3)CC2)c(=O)[nH]1 | -7.78% | 2.7% | -5.78% | 5.72% | -4.36% | -2.77% | -4.49% | 13.8% | 1.98% | 1.22% | 7.95%
Cc1nc(C2CCCN(C(=O)C(C)(C)n3cc(Cl)cn3)C2)no1 (configuration not stated) | -1.25% | 3.8% | -0.545% | 3.13% | 2.77% | 3.23% | 0.343% | -9.61% | 6.25% | 7.59% | -13.7%
O=C(NCc1ccc(-n2cncn2)nc1)c1ccoc1 | -8.93% | 0% | -18.3% | 31.6% | 11.6% | -10.4% | 0.901% | 3.65% | 4.43% | 18.5% | -15.1%
CCn1nccc1CNC(=O)C(C)n1cc2c(n1)c(C)nn2C (configuration not stated) | -5.47% | 20% | -7.37% | 0.228% | 0.197% | -11.4% | 10.5% | 2.05% | 5.29% | 12.8% | -12.4%

From ChEMBL document CHEMBL3988442, “University of Dundee, Small-Polar-MMV Screening Library” (2021)
